Reference: PubChem BioAssay
Records with an inconclusive call do not appear. Active and inactive are the calls of the source. Unless noted, how the calls were made is not given here.

Key:
[1] = yeast TOR pathway RPL19A-GFP modulators, primary screen, cell-based, S. cerevisiae, multiplex flow cytometry (AID 1862; in the data active means percent of DMSO control GFP below about 86%;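 further: lower values mimic rapamycin by blocking the RPL19A rise seen in DMSO cells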); settings: S. cerevisiae RPL19A-GFP strain, flow cytometry fluorescence, 3 h; at 10 µM; stronger effect = lower value
[2] = modulators of MEP2-GFP levels in yeast, primary screen, S. cerevisiae, multiplex flow cytometry (AID 1867;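 active means GFP response, as percent of the DMSO control, above the screen-wide mean plus 3 SD, about 139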;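 further: median GFP channel fluorescence of barcode-gated MEP2-GFP cells measured by flow cytometry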); settings: S. cerevisiae MEP2-GFP strain, 3 h, at 10 µM, stronger effect = higher value
[3] = modulators of CIT2-GFP expression in yeast, primary screen, S. cerevisiae, GFP fusion, multiplex flow cytometry (AID 1870;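 active means percent response above a set limit, the screen-wide mean plus 3 SD, cut at about 130% in these data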;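 further: barcoded CIT2-GFP strain pooled with four other GFP strains with rapamycin as positive control; median GFP fluorescence per well over plate mean of DMSO wells so 100% = DMSO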); settings: 3 h, at 10 µM, stronger effect = higher value
[4] = modulators of LAP4-GFP expression in yeast, primary screen, S. cerevisiae, multiplex flow cytometry (AID 1873;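 active means GFP signal, as percent of the solvent control, above the screen mean plus 3 SD, about 149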); settings: 3 h, at 10 µM, stronger effect = higher value
[5] = modulators of AGP1-GFP expression in yeast TOR pathway, primary screen, cell-based, multiplex flow cytometry, S. cerevisiae (AID 1887;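 active means GFP signal above the screen-wide mean plus 3 SD, that is over about 124.5% of the solvent control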;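 further: AGP1-GFP fusion strain of S. cerevisiae within a five-strain barcoded multiplex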); settings: 3 h, at 10 µM, stronger effect = higher value
[6] = inhibitors of CD8+ T cell-vesicle binding, pilot screen, LFA-1/ICAM-1 modulator project, MLPCN validation set, flow cytometry (AID 2523;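 active means response below a set limit, under 55% cells CD8-positive and vesicle-bound, and CD8 cells' 90th-percentile brightness under 279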;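 on vesicle binding response: mean PE anti-B7-1 fluorescence of CD8+ cells relative to row control; 100% = QL9-loaded vesicles with DMSO vehicle in the same plate row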); settings: 2C mouse CD8+ T cells, at 7 µM, stronger effect = lower value; double positive events: measured here: CD8+/vesicle+ event percentage
[7] = target: Integrin beta-1 (Homo sapiens) + Integrin alpha-4 (Homo sapiens) (UniProt P13612+P05556); test: inhibition of HUTS-21 binding to VLA-4, pilot screen, VLA-4 allosteric modulator project, U937 cells, HUTS-21 mAb, flow cytometry, validation set (AID 2674;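 active means inhibition above 50%, about 3 SD of the validation set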;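 further: antibody binding induced by the VLA-4 ligand LDV present at three times its Kd; 0% = LDV ligand with antibody and no compound and 100% = antibody without LDV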); settings: HUTS-21 LIBS mAb binding, at 6.7 µM, stronger effect = higher value
[8] = superoxide lowering in aged yeast cells, pilot screen, validation compound set (AID 2706;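 active means superoxide response below 65% of plate, a cut near 3 SD across the whole screen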;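 further: yeast exposed to compound for one week at 30 degrees C before staining; 100% = mean of all compound wells on the same plate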); settings: S. cerevisiae aging, superoxide DHE fluorescence; at 10 µM; stronger effect = lower value
[9] = target: Beta-adrenergic receptor kinase 1 (Homo sapiens) (UniProt P25098); test: GRK2 binders displacing RNA aptamer, biochemical, validation, human GRK2, bead flow cytometry (AID 488806;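 active means aptamer binding inhibition above 30%, about 3 SD of noise from non-fluorescent compounds; inactive means inhibition at or below 30%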); settings: bead-bound GRK2, FAM-aptamer displacement, at 10 µM, stronger effect = higher value
[10] = target: Beta-2 adrenergic receptor (Homo sapiens) (UniProt P07550); test: beta2AR agonists driving receptor internalization, pilot screen, cell-based, FAP fluorogen, flow cytometry, validation set (AID 504459;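 active means percent response above 42, roughly 3 SD of non-fluorescent test compounds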;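 further: agonist-driven loss of surface beta2AR via internalization measured by FAP dye flow cytometry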); settings: Am2.2-beta2AR cells, FAP surface receptor flow cytometry; at 10 µM; stronger effect = higher value
[11] = target: AP-2 complex subunit beta (Homo sapiens) (UniProt P63010); test: inhibitors of arrestin peptide binding to AP2, pilot screen, biochemical, validation set, GST-AP2 beads, flow cytometry (AID 504541;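 active means inhibition above 54%, about 3 SD of non-fluorescent compounds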;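 further: AP2 carries R879A mutation and is captured from E. coli lysate; bead-bound FITC arrestin peptide fluorescence measuring arrestin peptide binding to AP2; 0% = DMSO wells and 100% = excess unlabeled arrestin peptide control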); settings: FITC arrestin peptide, at 10 µM, stronger effect = higher value
[12] = yeast V-ATPase proton transport modulators, S. cerevisiae, pHLuorin, HTS validation (AID 504600; in the data active means response above about 15%;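 further: plate controls were DMSO for no effect and reference compound for full effect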); settings: S. cerevisiae pHLuorin cytosolic pH, at 10 µM, stronger effect = higher value
[13] = system: anti-desmoglein-3 scFv antibody binding to human DSG3; test: inhibitors of anti-DSG3 scFv binding to DSG3, pilot screen, biochemical, validation compound set, bead-based, flow cytometry (AID 588368;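 active means binding below the plate cutoff, the plate median minus 3 SD, with a reading above zero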;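 further: signal is the median channel fluorescence of bead-bound GFP antibody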); settings: Protein G beads, DSG3-Fc, scFv-GFP binding, at 10 µM, stronger effect = lower value
[14] = system: Botulinum neurotoxin type F light chain protease (Clostridium botulinum); test: Botulinum neurotoxin type F light chain protease inhibition, multiplex microsphere flow cytometry, validation set (AID 588459); settings: multiplex microsphere protease substrate cleavage assay, at 10 µM, stronger effect = higher value
[15] = target: Botulinum neurotoxin type A (Clostridium botulinum) (UniProt P0DPI0); test: BoNT/A light chain protease inhibitors, biochemical, multiplex microsphere flow cytometry, validation set (AID 588460); settings: at 10 µM, stronger effect = higher value
[16] = target: Lethal factor (Bacillus anthracis) (UniProt P15917); test: Lethal factor protease inhibitors, Bacillus anthracis, multiplex microsphere cleavage assay, validation set (AID 588461); settings: flow cytometry, at 10 µM, stronger effect = higher value
[17] = inhibitors of fungal efflux pumps CDR1, CDR2, MDR1, pilot screen, validation compound set, multiplex, phenotypic (AID 588506;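 active means efflux inhibition above 0.42, the validation set average plus 4 SD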;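 further: Nile Red retained in cells so higher fluorescence means more efflux inhibition; 0 = negative control wells and 1 = enniatin B 25 µM full block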); settings: S. cerevisiae pump-expressing triplex, Nile Red efflux flow cytometry; at 10 µM; stronger effect = higher value
[18] = target: ATP-binding cassette sub-family B member 6 (Homo sapiens) (UniProt Q9NP58); test: ABCB6 transporter inhibitors, pilot screen, K562-ABCB6 cells, flow cytometry, validation set (AID 588550;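 active means inhibition above the screen-wide mean plus 3 SD, about 51%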;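 further: 0% = DMSO wells and 100% = benzethonium chloride 70 µM positive control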); settings: K562-ABCB6 porphyrin accumulation, 1 h, at 10 µM, stronger effect = higher value
[19] = promoters of myeloid differentiation in arrested cells, primary screen, cell-based, GFP/MAC1 double positive, flow cytometry, validation set (AID 588685;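 active means differentiation response of at least 50%, scaled between solvent and reference control, from cells with both markers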;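 further: compound exposure lasts four days before antibody staining and flow analysis; 0% = DMSO wells and 100% = 5 µM fulvestrant positive control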); settings: ER-HoxA9 marrow cells, stronger effect = higher value

Chain of ATP-binding cassette sub-family B member 6 (Homo sapiens) (Q9NP58 whole entry, looked up): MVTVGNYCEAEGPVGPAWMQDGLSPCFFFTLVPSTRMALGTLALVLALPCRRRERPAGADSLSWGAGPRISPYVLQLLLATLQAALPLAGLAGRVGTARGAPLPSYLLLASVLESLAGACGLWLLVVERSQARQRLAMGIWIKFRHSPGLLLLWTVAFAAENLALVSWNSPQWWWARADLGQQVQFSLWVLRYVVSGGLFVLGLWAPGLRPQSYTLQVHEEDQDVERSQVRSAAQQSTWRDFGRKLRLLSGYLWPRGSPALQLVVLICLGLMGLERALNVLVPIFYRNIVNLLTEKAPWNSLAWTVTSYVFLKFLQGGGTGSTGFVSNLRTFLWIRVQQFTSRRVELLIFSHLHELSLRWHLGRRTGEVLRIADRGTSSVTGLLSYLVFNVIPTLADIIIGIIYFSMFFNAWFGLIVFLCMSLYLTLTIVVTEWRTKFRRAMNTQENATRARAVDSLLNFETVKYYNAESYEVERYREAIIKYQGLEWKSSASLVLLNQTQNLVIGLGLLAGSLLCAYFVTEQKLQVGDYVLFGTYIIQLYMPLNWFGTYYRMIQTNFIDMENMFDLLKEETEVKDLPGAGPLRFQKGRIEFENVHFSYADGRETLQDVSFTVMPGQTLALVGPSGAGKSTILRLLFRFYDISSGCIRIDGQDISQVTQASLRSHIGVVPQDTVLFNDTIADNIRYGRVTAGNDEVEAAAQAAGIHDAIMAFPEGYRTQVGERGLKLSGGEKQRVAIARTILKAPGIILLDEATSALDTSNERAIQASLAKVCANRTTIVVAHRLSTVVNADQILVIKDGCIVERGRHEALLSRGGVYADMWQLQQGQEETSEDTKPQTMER
Chain of Lethal factor (Bacillus anthracis) (P15917 whole entry, looked up): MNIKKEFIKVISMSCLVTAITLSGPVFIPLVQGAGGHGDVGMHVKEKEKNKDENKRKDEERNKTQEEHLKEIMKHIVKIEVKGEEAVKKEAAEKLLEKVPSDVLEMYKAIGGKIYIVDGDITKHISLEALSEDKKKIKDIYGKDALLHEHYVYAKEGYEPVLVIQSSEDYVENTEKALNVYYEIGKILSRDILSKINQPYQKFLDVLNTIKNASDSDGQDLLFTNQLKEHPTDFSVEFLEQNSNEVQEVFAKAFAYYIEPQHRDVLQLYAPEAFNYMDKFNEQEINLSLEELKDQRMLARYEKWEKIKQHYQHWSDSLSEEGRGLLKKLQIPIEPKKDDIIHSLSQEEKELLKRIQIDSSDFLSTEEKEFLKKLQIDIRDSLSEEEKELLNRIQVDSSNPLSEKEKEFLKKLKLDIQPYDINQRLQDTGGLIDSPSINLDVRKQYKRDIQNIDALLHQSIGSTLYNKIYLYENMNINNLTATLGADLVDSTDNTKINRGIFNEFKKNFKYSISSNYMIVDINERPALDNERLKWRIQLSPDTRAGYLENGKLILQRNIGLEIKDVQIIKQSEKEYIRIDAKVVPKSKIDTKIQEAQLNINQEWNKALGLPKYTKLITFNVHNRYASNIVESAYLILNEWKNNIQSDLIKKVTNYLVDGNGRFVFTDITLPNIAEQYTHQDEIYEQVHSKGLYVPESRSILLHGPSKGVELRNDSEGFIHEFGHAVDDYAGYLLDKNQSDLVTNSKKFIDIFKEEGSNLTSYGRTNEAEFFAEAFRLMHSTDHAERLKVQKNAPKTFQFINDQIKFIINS
Chain of Beta-adrenergic receptor kinase 1 (Homo sapiens) (P25098 whole entry, looked up): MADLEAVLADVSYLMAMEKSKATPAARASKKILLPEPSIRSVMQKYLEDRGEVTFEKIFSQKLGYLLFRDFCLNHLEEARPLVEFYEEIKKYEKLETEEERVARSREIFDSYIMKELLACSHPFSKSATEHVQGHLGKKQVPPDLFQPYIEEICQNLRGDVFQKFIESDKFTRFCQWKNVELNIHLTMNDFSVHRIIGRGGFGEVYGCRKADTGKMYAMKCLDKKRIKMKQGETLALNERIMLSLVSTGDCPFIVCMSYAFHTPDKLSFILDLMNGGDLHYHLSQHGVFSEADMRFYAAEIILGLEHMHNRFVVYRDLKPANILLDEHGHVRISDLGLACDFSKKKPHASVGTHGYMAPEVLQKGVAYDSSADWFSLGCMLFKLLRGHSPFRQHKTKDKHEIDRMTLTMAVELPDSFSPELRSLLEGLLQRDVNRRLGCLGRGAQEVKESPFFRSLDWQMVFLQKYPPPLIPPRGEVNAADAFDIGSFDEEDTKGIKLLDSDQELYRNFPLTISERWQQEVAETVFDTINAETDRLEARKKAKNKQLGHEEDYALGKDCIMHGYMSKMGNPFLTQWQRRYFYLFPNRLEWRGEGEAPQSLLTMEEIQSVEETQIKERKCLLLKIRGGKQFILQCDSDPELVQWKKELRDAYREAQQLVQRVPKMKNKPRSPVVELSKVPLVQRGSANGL
Chain of Beta-2 adrenergic receptor (Homo sapiens) (P07550 whole entry, looked up): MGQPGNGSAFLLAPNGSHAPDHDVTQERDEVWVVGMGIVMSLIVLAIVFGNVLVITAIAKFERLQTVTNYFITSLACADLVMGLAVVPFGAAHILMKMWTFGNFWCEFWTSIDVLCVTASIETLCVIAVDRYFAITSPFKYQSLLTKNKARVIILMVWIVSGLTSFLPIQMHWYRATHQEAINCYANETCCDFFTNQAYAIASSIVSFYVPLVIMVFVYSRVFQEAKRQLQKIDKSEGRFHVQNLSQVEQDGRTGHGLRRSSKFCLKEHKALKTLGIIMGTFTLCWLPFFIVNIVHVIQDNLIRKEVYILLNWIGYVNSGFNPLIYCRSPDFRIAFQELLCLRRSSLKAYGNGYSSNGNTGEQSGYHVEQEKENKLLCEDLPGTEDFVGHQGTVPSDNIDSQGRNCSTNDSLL
Chain of AP-2 complex subunit beta (Homo sapiens) (P63010 whole entry, looked up, one chain of several): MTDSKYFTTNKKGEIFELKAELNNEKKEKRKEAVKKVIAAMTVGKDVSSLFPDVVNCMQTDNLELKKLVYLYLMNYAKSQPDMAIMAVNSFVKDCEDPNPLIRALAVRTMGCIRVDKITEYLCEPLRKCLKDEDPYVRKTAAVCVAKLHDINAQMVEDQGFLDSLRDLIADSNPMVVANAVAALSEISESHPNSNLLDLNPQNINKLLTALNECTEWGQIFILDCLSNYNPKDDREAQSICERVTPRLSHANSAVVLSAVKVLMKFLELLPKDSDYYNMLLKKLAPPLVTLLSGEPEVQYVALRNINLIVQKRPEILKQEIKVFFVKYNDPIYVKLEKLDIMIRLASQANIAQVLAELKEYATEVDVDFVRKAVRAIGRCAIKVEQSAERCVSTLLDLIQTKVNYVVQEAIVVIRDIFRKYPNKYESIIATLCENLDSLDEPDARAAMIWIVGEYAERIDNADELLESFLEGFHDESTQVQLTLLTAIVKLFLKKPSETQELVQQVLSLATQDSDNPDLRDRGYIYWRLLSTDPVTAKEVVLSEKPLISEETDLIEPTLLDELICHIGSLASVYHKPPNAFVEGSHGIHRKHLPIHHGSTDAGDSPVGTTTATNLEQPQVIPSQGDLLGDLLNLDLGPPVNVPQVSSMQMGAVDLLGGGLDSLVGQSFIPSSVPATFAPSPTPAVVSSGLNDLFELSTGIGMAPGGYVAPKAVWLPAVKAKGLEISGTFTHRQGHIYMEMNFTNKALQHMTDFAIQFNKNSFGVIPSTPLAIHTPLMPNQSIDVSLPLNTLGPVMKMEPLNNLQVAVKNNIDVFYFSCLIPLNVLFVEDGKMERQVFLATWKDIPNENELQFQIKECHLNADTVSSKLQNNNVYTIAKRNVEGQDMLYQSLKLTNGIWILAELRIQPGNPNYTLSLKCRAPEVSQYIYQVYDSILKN
Chain of Botulinum neurotoxin type A (Clostridium botulinum) (P0DPI0 whole entry, looked up): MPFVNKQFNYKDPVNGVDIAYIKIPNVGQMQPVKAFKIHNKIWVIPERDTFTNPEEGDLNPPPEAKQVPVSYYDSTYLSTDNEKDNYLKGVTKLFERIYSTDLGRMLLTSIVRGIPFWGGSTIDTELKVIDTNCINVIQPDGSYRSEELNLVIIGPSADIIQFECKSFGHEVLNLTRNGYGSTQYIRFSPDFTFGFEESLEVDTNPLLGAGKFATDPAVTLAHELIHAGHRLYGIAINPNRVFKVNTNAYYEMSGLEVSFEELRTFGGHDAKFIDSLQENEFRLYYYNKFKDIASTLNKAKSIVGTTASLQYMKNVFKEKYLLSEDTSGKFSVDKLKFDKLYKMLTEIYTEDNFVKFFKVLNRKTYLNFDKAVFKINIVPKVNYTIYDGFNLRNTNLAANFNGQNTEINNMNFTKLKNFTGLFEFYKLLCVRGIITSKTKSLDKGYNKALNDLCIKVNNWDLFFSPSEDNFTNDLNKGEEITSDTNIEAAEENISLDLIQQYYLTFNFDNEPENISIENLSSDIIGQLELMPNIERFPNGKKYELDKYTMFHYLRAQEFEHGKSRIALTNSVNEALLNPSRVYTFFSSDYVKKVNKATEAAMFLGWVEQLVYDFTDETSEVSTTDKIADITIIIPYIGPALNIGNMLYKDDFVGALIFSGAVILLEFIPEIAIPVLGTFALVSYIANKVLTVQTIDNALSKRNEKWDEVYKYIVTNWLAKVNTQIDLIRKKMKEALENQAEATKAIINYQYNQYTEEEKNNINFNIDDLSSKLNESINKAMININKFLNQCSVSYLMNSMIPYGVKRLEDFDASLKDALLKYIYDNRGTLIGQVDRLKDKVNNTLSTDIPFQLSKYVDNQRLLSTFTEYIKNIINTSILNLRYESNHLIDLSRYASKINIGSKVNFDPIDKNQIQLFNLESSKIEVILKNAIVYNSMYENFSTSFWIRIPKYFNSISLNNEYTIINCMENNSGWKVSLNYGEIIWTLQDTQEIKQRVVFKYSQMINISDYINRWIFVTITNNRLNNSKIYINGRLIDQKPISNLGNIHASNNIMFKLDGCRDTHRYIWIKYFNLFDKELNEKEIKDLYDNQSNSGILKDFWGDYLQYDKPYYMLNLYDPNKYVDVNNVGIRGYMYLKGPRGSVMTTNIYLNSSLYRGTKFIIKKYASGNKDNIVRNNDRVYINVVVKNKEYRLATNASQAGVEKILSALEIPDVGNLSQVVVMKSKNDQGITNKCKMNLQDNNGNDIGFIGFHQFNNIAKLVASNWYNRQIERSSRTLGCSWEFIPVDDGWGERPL

CN1CC[C@@]23CCCC[C@@H]2[C@@H]1Cc1ccc(O)cc13
percent of DMSO control GFP [1]: 99.4% (inactive)
GFP response vs DMSO [2]: 110% (inactive)
percent response of DMSO control [3]: 96.6% (inactive)
GFP response vs DMSO [4]: 98.6% (inactive)
GFP response, % of DMSO [5]: 100% (inactive)
double positive events [6]: 60.4%
vesicle binding response [6]: 47.7% (inactive)
inhibition [7]: -0.45% (inactive)
superoxide response (% of plate) [8]: 109% (inactive)
aptamer binding inhibition [9]: -1% (inactive)
response [10]: 2.76% (inactive)
inhibition [11]: 9.83% (inactive)
response [12]: -1.79% (inactive)
binding (% of control) [13]: 92% (inactive)
inhibition [14]: -10% (inactive)
inhibition [15]: -1.6% (inactive)
inhibition [16]: -1.3% (inactive)
efflux inhibition (fraction of control) [17]: -0.07 (inactive)
inhibition [18]: 2% (inactive)
differentiation response [19]: 3.18% (inactive)

C[N+](C)(C)Cc1ccccc1
percent of DMSO control GFP [1]: 103% (inactive)
GFP response vs DMSO [2]: 105% (inactive)
percent response of DMSO control [3]: 106% (inactive)
GFP response vs DMSO [4]: 109% (inactive)
GFP response, % of DMSO [5]: 110% (inactive)
double positive events [6]: 64.9%
vesicle binding response [6]: 147% (inactive)
inhibition [7]: -14.5% (inactive)
superoxide response (% of plate) [8]: 89.2% (inactive)
aptamer binding inhibition [9]: -1% (inactive)
response [10]: -3.98% (inactive)
inhibition [11]: 3.88% (inactive)
response [12]: -0.83% (inactive)
binding (% of control) [13]: 103% (inactive)
inhibition [14]: 1.5% (inactive)
inhibition [15]: 0.6% (inactive)
inhibition [16]: 4.6% (inactive)
efflux inhibition (fraction of control) [17]: 0.245 (inactive)
inhibition [18]: 1% (inactive)
differentiation response [19]: -14.8% (inactive)

O=Cc1cn(Cc2ccc(F)cc2)c2ccccc12
percent of DMSO control GFP [1]: 97.8% (inactive)
GFP response vs DMSO [2]: 113% (inactive)
percent response of DMSO control [3]: 90.1% (inactive)
GFP response vs DMSO [4]: 129% (inactive)
GFP response, % of DMSO [5]: 102% (inactive)
double positive events [6]: 60.5%
vesicle binding response [6]: 173% (inactive)
inhibition [7]: 2.3% (inactive)
superoxide response (% of plate) [8]: 99.1% (inactive)
aptamer binding inhibition [9]: 1% (inactive)
response [10]: 14.3% (inactive)
inhibition [11]: 49.4% (inactive)
response [12]: -7.85% (inactive)
binding (% of control) [13]: 97.2% (inactive)
inhibition [14]: 8.3% (inactive)
inhibition [15]: 3.1% (inactive)
inhibition [16]: 3.2% (inactive)
efflux inhibition (fraction of control) [17]: 0.12 (inactive)
inhibition [18]: 2% (inactive)
differentiation response [19]: 93.6% (active)

CC12CCC3C(CC=C4CC(O)CCC43C)C1C/C(=C\c1cccc(F)c1)C2=O (centres undefined)
percent of DMSO control GFP [1]: 98.2% (inactive)
GFP response vs DMSO [2]: 103% (inactive)
percent response of DMSO control [3]: 95.1% (inactive)
GFP response vs DMSO [4]: 113% (inactive)
GFP response, % of DMSO [5]: 102% (inactive)
double positive events [6]: 63.9%
vesicle binding response [6]: 171% (inactive)
inhibition [7]: -7.08% (inactive)
superoxide response (% of plate) [8]: 100% (inactive)
aptamer binding inhibition [9]: 3% (inactive)
response [10]: -8.92% (inactive)
inhibition [11]: 9.38% (inactive)
response [12]: -4.42% (inactive)
binding (% of control) [13]: 98.7% (inactive)
inhibition [14]: -0.7% (inactive)
inhibition [15]: -0.1% (inactive)
inhibition [16]: -1.4% (inactive)
efflux inhibition (fraction of control) [17]: -0.13 (inactive)
inhibition [18]: -1% (inactive)
differentiation response [19]: 2.89% (inactive)

c1ccc(Cn2ccnc2)cc1
percent of DMSO control GFP [1]: 97.4% (inactive)
GFP response vs DMSO [2]: 97.9% (inactive)
percent response of DMSO control [3]: 90% (inactive)
GFP response vs DMSO [4]: 99.4% (inactive)
GFP response, % of DMSO [5]: 98.2% (inactive)
double positive events [6]: 63.8%
vesicle binding response [6]: 185% (inactive)
inhibition [7]: 14.7% (inactive)
superoxide response (% of plate) [8]: 92.9% (inactive)
aptamer binding inhibition [9]: 12% (inactive)
inhibition [11]: 0.17% (inactive)
response [12]: 4.53% (inactive)
binding (% of control) [13]: 97.7% (inactive)
inhibition [14]: 5.2% (inactive)
inhibition [15]: 0.1% (inactive)
inhibition [16]: -0.1% (inactive)
efflux inhibition (fraction of control) [17]: 0.03 (inactive)
inhibition [18]: 9% (inactive)
differentiation response [19]: -16.4% (inactive)
